# In publication PMC7862700, “An all-to-all approach to the identification of sequence-specific readers for epigenetic DNA modifications on cytosine”:
# Tests used:
# Experiment in all cases: DAPPL (digital affinity profiling via proximity ligation, sequencing); 10 mM Tris-HCl pH 7.5, 50 mM NaCl, 1 mM DTT, 4% glycerol, room temperature, 30 min; GST-TFs on glutathione beads, 16-mer random dsDNA library, 0.1% formaldehyde crosslink after washing; high values mean tight binding
# FLI1 = target: T1, FLI1 (Homo sapiens, UniProt Q01543 1-452); details: protein: recombinant; tags: N-terminal GST; dsDNA, one strand shown
# T1 sequence: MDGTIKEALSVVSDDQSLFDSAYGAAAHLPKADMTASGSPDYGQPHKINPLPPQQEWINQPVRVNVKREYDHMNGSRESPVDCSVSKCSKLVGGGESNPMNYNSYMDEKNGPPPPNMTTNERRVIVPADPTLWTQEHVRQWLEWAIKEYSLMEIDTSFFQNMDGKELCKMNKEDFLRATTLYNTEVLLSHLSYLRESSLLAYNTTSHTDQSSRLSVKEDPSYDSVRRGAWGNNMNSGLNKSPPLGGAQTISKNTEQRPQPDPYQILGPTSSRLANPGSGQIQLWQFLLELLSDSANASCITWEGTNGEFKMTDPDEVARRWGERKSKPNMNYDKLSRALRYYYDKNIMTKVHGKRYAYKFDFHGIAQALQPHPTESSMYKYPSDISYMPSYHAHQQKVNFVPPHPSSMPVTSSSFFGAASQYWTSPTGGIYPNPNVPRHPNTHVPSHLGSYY
# Procedure, shortened: (§1)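 Binding signal is defined as a hexamer's read frequency for one factor over its frequency for the tag-only sample. To obtain reads, GST-fused human transcription factors were expressed in yeast, captured on glutathione beads, barcoded with DNA and pooled with that sample. Pools met 200 nmole of a 16-mer random double-stranded DNA library in Tris/NaCl/DTT/glycerol buffer for 30 min at room temperature before washing, 0.1% formaldehyde crosslinking, proximity ligation (BsaI/T4 ligase, 1 h, 37 °C), PCR and Illumina NextSeq500 sequencing.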
# ELK1 = target: T2, ELK1 (Homo sapiens, UniProt P19419 1-428); details: protein: recombinant; tags: N-terminal GST; dsDNA, one strand shown
# T2 sequence: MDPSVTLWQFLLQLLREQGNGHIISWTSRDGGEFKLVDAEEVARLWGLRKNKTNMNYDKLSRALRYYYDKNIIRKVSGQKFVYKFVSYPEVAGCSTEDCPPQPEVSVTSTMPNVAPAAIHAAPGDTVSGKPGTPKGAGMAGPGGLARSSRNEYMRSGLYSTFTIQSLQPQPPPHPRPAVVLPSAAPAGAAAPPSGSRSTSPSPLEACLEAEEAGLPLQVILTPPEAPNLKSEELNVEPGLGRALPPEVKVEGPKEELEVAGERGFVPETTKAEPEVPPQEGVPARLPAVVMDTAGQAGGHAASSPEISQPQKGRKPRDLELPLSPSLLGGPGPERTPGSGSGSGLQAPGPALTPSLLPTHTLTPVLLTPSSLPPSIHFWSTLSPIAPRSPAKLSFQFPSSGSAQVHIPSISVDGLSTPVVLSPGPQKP
# Procedure, shortened: as §1
# GABPA = target: T3, GABPA (Homo sapiens, UniProt Q06546 1-454); details: protein: recombinant; tags: N-terminal GST; dsDNA, one strand shown
# T3 sequence: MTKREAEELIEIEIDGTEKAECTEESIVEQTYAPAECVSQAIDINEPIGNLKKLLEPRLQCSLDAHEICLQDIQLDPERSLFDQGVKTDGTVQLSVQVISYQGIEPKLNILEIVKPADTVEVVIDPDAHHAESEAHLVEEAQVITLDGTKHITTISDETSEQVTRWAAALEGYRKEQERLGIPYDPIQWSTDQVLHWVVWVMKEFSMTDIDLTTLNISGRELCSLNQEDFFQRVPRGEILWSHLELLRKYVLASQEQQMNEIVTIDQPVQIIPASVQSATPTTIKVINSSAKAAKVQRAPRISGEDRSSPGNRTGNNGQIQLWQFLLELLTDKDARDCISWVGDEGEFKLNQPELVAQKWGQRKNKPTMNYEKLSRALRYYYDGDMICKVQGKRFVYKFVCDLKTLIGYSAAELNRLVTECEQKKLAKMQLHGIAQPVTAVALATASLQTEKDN
# Procedure, shortened: as §1
# ERG = target: T4, ERG (Homo sapiens, UniProt P11308 1-479); details: protein: recombinant; tags: N-terminal GST; dsDNA, one strand shown
# T4 sequence: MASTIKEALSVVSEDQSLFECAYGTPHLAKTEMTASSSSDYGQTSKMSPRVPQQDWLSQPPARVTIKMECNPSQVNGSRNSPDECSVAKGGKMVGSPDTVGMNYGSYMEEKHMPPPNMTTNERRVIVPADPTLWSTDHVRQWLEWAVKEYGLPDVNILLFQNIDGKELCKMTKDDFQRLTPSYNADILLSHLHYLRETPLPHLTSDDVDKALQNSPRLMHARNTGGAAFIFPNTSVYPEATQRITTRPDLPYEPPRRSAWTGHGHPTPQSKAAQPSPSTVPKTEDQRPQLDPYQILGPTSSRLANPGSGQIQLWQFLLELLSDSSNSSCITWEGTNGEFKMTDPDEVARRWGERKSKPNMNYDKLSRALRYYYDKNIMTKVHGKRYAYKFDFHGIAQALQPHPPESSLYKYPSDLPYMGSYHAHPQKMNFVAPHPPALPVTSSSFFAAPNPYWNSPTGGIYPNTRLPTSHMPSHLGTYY
# Procedure, shortened: as §1
# ELF1 = ELF1 (Homo sapiens, UniProt P32519 1-619); details: protein: recombinant; tags: N-terminal GST; dsDNA, one strand shown
# ELF1, sequence (P32519 whole entry): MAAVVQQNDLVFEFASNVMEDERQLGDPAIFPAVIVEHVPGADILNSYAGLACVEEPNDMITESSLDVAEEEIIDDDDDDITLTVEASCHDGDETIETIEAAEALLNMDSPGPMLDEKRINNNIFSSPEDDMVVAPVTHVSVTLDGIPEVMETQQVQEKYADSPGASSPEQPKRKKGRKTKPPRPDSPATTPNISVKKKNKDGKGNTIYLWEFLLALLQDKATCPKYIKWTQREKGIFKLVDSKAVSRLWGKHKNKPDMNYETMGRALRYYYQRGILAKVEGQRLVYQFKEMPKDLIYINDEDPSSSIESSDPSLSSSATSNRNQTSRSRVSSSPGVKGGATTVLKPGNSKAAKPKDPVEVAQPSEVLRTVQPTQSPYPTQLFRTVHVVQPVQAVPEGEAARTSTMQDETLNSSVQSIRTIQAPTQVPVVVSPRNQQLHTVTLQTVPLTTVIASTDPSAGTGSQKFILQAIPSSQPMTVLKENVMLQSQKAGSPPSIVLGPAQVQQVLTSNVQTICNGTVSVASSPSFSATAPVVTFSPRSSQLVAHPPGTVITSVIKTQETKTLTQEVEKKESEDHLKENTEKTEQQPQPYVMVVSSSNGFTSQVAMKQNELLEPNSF
# Procedure, shortened: as §1
# EHF = target: T5, EHF (Homo sapiens, UniProt Q9NZC4 1-300); details: protein: recombinant; tags: N-terminal GST; dsDNA, one strand shown
# T5 sequence: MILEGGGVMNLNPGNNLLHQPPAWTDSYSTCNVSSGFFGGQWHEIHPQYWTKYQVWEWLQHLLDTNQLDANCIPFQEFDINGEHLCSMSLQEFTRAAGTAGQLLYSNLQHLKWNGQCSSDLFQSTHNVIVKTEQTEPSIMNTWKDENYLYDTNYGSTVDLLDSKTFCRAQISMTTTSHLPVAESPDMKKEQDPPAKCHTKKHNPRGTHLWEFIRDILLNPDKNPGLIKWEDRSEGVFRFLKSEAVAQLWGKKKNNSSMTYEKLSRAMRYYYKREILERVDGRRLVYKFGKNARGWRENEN
# Procedure, shortened: as §1
# SPI1 = SPI1 (Homo sapiens, UniProt P17947 1-270); details: protein: recombinant; tags: N-terminal GST; dsDNA, one strand shown
# Procedure, shortened: as §1
# SPIB = SPIB (Homo sapiens, UniProt Q01892 1-262); details: protein: recombinant; tags: N-terminal GST; dsDNA, one strand shown
# SPIB, sequence (Q01892 whole entry): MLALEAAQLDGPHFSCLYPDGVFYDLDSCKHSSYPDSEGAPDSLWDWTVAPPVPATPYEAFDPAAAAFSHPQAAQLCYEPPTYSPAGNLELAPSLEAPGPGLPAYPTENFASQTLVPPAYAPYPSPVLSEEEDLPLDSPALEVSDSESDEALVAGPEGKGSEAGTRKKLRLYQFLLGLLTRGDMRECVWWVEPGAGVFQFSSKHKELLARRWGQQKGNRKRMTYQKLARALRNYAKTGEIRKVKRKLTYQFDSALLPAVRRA
# Procedure, shortened: as §1
# ELK3 = target: T6, ELK3 (Homo sapiens, UniProt P41970 1-407); details: protein: recombinant; tags: N-terminal GST; dsDNA, one strand shown
# T6 sequence: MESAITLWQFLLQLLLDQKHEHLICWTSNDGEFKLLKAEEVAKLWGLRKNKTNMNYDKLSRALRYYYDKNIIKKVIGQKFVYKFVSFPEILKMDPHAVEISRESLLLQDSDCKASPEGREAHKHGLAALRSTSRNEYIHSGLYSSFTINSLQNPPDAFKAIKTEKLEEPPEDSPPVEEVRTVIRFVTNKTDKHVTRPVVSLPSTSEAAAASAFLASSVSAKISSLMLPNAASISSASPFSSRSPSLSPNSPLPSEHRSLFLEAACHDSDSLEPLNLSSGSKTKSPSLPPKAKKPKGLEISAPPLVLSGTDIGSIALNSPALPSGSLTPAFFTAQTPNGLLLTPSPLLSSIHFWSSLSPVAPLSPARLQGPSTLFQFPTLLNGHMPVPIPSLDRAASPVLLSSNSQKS
# Procedure, shortened: as §1
# FEV = target: T7, FEV (Homo sapiens, UniProt Q99581 1-238); details: protein: recombinant; tags: N-terminal GST; dsDNA, one strand shown
# T7 sequence: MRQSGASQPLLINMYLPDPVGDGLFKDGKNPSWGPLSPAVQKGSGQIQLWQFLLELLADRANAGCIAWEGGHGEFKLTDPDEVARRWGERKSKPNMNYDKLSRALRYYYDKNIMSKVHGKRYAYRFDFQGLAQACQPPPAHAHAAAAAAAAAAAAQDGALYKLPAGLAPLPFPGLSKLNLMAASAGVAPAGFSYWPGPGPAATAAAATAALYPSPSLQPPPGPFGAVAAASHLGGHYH
# Procedure, shortened: as §1
# ETV5 = ETV5 (Homo sapiens, UniProt P41161 1-510); details: protein: recombinant; tags: N-terminal GST; dsDNA, one strand shown
# ETV5, sequence (P41161 whole entry): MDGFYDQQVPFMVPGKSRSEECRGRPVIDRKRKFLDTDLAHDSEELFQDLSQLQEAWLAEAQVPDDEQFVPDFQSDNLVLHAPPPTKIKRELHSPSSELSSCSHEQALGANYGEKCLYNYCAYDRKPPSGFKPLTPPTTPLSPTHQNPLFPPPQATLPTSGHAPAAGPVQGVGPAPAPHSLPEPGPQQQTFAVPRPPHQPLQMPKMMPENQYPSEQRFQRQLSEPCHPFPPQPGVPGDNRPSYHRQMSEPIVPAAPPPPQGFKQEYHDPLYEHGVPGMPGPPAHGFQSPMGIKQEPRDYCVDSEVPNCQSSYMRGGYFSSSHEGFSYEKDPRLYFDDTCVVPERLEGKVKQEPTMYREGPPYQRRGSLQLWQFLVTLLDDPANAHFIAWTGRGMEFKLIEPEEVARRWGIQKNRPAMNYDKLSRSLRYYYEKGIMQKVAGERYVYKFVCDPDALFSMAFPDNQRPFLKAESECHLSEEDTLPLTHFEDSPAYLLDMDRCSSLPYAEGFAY
# Procedure, shortened: as §1
# HSF1 = HSF1 (Homo sapiens, UniProt Q00613 1-529); details: protein: recombinant; tags: N-terminal GST; chain copies: 3; dsDNA, one strand shown
# HSF1, sequence (Q00613 whole entry): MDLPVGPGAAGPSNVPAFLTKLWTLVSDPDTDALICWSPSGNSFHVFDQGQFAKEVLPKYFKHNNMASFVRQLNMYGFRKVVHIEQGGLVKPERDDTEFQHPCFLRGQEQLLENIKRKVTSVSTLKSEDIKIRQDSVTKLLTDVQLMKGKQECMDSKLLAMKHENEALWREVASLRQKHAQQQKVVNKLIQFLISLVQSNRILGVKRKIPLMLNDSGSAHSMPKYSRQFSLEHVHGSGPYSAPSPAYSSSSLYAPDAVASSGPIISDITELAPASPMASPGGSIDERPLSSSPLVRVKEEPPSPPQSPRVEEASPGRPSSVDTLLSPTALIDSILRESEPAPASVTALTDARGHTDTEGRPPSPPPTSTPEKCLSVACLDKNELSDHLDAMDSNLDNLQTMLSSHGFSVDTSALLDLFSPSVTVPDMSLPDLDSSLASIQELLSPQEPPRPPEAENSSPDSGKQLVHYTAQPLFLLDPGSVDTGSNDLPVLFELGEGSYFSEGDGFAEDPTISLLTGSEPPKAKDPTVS
# Procedure, shortened: as §1
# SPIC = target: T8, SPIC (Homo sapiens, UniProt Q8N5J4 1-248); details: protein: recombinant; tags: N-terminal GST; dsDNA, one strand shown
# T8 sequence: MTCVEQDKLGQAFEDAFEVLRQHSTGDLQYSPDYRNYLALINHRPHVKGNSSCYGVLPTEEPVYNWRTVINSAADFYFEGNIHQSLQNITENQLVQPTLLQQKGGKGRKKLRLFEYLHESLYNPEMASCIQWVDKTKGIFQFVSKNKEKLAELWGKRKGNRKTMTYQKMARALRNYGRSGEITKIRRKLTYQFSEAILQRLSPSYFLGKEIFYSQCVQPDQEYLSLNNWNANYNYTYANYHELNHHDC
# Procedure, shortened: as §1
# ELF4 = ELF4 (Homo sapiens, UniProt Q99607 1-663); details: protein: recombinant; tags: N-terminal GST; dsDNA, one strand shown
# ELF4, sequence (Q99607 whole entry): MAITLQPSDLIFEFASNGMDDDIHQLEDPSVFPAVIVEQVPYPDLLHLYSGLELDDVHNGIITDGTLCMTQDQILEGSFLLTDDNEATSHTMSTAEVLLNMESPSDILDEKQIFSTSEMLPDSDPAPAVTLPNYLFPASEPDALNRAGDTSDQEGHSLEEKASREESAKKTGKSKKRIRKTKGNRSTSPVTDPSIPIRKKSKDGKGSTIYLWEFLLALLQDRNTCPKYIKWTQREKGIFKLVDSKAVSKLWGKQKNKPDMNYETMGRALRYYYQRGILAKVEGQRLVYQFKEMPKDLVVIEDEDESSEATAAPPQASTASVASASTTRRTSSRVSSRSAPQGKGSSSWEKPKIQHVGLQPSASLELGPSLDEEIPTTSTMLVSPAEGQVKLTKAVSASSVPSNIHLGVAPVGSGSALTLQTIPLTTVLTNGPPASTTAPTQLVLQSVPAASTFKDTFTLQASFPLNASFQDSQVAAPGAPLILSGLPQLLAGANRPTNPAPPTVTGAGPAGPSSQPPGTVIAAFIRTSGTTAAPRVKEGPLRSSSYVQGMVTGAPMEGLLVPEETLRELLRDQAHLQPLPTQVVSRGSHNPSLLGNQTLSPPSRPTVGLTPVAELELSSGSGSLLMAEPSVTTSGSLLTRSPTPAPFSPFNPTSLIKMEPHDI
# Procedure, shortened: as §1
# ELK4 = target: T9, ELK4 (Homo sapiens, UniProt P28324-2 1-405); details: protein: recombinant; tags: N-terminal GST; dsDNA, one strand shown
# T9 sequence: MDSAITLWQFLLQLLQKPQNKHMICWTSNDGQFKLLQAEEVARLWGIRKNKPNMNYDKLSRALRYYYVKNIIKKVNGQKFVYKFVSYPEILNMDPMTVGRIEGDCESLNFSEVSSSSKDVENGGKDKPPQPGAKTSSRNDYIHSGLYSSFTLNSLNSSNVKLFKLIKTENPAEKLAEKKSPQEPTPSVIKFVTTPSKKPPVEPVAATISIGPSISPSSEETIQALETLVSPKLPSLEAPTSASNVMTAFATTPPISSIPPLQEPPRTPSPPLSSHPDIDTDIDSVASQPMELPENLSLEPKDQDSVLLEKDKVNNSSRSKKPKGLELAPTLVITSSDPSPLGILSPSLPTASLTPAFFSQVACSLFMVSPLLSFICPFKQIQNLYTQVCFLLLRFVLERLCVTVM
# Procedure, shortened: as §1
# ETV2 = target: T10, ETV2 (Homo sapiens, UniProt O00321 1-342); details: protein: recombinant; tags: N-terminal GST; dsDNA, one strand shown
# T10 sequence: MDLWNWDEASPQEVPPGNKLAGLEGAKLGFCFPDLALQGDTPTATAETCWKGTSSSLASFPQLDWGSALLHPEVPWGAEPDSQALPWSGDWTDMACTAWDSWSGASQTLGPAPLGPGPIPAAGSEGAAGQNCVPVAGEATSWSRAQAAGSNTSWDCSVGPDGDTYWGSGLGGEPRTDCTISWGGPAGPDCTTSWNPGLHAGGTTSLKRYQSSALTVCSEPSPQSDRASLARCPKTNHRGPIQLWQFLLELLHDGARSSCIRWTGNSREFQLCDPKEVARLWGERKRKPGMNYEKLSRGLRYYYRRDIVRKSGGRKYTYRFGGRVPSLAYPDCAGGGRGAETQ
# Procedure, shortened: as §1
# ELF3 = target: T11, ELF3 (Homo sapiens, UniProt P78545 1-371); details: protein: recombinant; tags: N-terminal GST; dsDNA, one strand shown
# T11 sequence: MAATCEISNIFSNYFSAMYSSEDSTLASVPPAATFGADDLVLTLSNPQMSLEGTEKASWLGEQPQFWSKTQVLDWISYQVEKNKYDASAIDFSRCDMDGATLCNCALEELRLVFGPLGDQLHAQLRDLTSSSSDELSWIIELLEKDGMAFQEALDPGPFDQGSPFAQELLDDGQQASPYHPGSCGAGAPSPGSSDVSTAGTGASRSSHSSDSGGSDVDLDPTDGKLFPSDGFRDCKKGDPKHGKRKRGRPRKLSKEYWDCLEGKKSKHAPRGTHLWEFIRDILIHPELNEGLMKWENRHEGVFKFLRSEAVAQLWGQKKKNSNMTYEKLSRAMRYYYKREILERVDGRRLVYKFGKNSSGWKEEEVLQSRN
# Procedure, shortened: as §1
# CRX = CRX (Homo sapiens, UniProt O43186 1-299); details: protein: recombinant; tags: N-terminal GST; dsDNA, one strand shown
# CRX, sequence (O43186 whole entry): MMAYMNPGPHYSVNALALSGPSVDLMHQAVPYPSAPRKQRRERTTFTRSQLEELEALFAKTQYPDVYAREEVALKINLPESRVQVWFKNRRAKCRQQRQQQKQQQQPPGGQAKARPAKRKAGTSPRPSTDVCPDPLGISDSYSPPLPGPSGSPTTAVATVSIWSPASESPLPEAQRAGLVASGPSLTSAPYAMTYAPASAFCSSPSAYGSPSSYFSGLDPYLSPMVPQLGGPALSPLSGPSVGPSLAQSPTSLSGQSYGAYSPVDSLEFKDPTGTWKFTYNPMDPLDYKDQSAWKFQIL
# Procedure, shortened: as §1
# ETV1 = ETV1 (Homo sapiens, UniProt P50549 1-477); details: protein: recombinant; tags: N-terminal GST; dsDNA, one strand shown
# ETV1, sequence (P50549 whole entry): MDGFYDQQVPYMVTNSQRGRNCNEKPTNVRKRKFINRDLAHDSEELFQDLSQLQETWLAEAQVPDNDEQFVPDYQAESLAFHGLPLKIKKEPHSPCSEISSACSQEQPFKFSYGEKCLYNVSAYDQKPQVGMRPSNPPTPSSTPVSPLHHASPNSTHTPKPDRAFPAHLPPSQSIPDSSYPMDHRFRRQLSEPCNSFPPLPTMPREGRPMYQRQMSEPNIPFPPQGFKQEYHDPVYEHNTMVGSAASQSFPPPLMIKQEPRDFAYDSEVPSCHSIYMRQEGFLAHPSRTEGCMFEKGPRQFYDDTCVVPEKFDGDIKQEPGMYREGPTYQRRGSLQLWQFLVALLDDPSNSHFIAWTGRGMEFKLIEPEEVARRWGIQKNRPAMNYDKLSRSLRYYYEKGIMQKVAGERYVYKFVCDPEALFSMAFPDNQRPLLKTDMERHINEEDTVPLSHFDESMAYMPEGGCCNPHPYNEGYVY
# Procedure, shortened: as §1
sequence,measurement,setting,value
CTTCGC,binding signal,FLI1,"1.43 fold enrichment (6-mer frequency, TF over GST control)"
same,binding signal,ELK1,"1.56 fold enrichment (6-mer frequency, TF over GST control)"
same,binding signal,GABPA,"1.5 fold enrichment (6-mer frequency, TF over GST control)"
same,binding signal,ERG,"1.53 fold enrichment (6-mer frequency, TF over GST control)"
same,binding signal,ELF1,"1.46 fold enrichment (6-mer frequency, TF over GST control)"
same,binding signal,EHF,"1.32 fold enrichment (6-mer frequency, TF over GST control)"
same,binding signal,SPI1,"1.42 fold enrichment (6-mer frequency, TF over GST control)"
same,binding signal,SPIB,"1.6 fold enrichment (6-mer frequency, TF over GST control)"
same,binding signal,ELK3,"1.7 fold enrichment (6-mer frequency, TF over GST control)"
same,binding signal,FEV,"1.41 fold enrichment (6-mer frequency, TF over GST control)"
same,binding signal,ETV5,"1.31 fold enrichment (6-mer frequency, TF over GST control)"
same,binding signal,HSF1,"1.63 fold enrichment (6-mer frequency, TF over GST control)"
same,binding signal,SPIC,"1.18 fold enrichment (6-mer frequency, TF over GST control)"
same,binding signal,ELF4,"1.45 fold enrichment (6-mer frequency, TF over GST control)"
same,binding signal,ELK4,"1.32 fold enrichment (6-mer frequency, TF over GST control)"
same,binding signal,ETV2,"1.62 fold enrichment (6-mer frequency, TF over GST control)"
same,binding signal,ELF3,"1.37 fold enrichment (6-mer frequency, TF over GST control)"
same,binding signal,CRX,"1.24 fold enrichment (6-mer frequency, TF over GST control)"
same,binding signal,ETV1,"1.52 fold enrichment (6-mer frequency, TF over GST control)"
